D2 antagonist: D2 dopamine receptor (human) antagonism. P14416. HEK293 TREx D2 cells, calcium flux, dopamine EC80. inhibition, % at 10 µM. 340,000 tested, 2% active; in the data active = inhibition above about 30%; inactive = below that, where a call was filed
Target sequence (P14416 whole entry, looked up): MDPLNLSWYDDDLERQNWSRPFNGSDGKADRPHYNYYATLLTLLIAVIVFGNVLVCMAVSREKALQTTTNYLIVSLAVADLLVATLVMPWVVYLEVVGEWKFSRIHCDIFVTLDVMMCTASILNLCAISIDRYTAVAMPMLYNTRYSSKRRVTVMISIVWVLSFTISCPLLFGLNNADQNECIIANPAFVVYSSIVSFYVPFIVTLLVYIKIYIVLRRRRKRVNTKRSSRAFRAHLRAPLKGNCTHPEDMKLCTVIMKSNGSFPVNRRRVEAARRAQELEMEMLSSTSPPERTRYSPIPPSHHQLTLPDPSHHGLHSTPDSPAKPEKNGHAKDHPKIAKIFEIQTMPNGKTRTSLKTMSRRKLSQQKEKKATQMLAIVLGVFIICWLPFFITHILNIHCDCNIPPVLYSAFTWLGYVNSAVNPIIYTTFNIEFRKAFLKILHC
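Read-out: kinetic calcium fluorescence (1 cycle/s) in inducible HEK293 T-REx D2 cells after an EC80 dopamine addition that followed 180 s compound preincubation. Loss of the dopamine response indicates antagonism.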
D2 ag-1: agonists of human D2 dopamine receptor | HEK293 T-REx D2 cells, calcium flux agonist mode | activation, % at 2 µM | 340,000 tested, 0.53% active | AID 485358;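 active = activation over 3 SD above normal in the single-dose calcium agonist read, cut at about 30% in these data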
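HEK293 Trex D2 cells, tetracycline-induced, o/n 30 C 5% CO2; no-wash Ca dye, RT 30–90 min; 10-cycle baseline, 23 nl cpd added, kinetic Ca read 180 s; agonist hits = positive Ca response.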
D2 PAM-1: potentiates the human D2 dopamine receptor allosterically | potentiation, % (test concentration not listed) | 360,000 tested, 0.23% active | P14416 | DiscoveRx D2 beta-arrestin cells, luminescence, 90 min; 100% = 57 uM dopamine signal; in the data active = potentiation above about 50%; inconclusive = mostly about 30% to 49%
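PathHunter D2 cells, attached overnight at 37 deg C, received compound in DMSO plus dopamine at EC20 (50 nM final) for 90 min at 37 deg C. Beta-arrestin recruitment was read as luminescence after 1 h with detection reagent at ambient temperature.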
D2 PAM-2: positively modulates the human D2 dopamine receptor allosterically. AID 485347. potentiation, % at 10 µM. P14416. HEK293 T-REx D2, calcium flux, EC20 dopamine potentiation. 340,000 tested, 0.34% active;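 active = potentiation over 3 SD above the plate norm, cut at about 30% in these data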
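Calcium flux readout, no-wash dye, 1 read/s. Inducible HEK293 Trex D2 line, overnight 30 C. Compound alone 180 s (agonist flags), then EC20 dopamine, another 180 s to score potentiation.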
D2 ag-2: agonists of human D2 dopamine receptor (beta-arrestin). P14416. DiscoveRx PathHunter D2 beta-arrestin, luminescence, 90 min; 100% = 57 uM dopamine signal. activation, % (no concentration beside the values). 360,000 tested, 0.084% active. AID 624465; in the data active = activation above about 40%; inconclusive = between about 15% and that limit
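Agonist mode: compounds alone added to overnight-plated D2 PathHunter cells for 90 min at 37 C, with 57 uM final dopamine (EC100) defining full response. Beta-arrestin recruitment detected by chemiluminescent reagent, read after 1 h at ambient temperature.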
D3 arrestin ag: confirmation of human D3 dopamine receptor agonists, beta-arrestin; shares compounds with D2 ag-1; DiscoveRx D3 beta-arrestin cells, luminescence, 90 min; Potency, µM (highest dose often 76.9 µM), most hits filed as activators; 2,300 tested, 4% active; also: nearly all actives have a fitted effect of over 70% in size
D2 ag-3: counter-screen for D3 agonists: human D2 dopamine receptor agonism; 2,300 tested, 5.9% active; DiscoveRx PathHunter D2 beta-arrestin, luminescence, 90 min; response scale: percent relative to full dopamine signal; Potency, µM (series often up to 76.9 µM), hits mostly activators; shares compounds with D2 ag-1; also: nearly all actives have a fitted effect of over 70% in size
Each line names hits and unclear results; the compound was inactive in the other large screens (follow-up assays come after a bar, where shown); ! = not active in a repeat. Sampled rows, rich in hits. Any-hit rate of the full collection: about 2.4%. Unless noted, calls follow the shape of the dose curve; as a rule, active = well fitted activation curve with a large enough effect; inconclusive = small, poorly fitted or top-dose-only effect; inactive = flat fitted curve, though single readings scatter.

Cc1cc(OC(C)C(=O)N2C[C@H]3C[C@@H](C2)c2cccc(=O)n2C3)c2c(C)c(C)c(=O)oc2c1 (some centres undefined)	D2 ag-1 41.5 | D3 arrestin ag inactive | D2 ag-3 inactive
CCOc1ccc(NC(=O)CC2C(=O)NCCN2C(=O)Nc2ccccc2)cc1 (centres undefined)	none | D3 arrestin ag inactive | D2 ag-3 inactive
Cc1nn(-c2ccccc2)c(Cl)c1/C=N/N1CCN(c2ccccn2)CC1	none
O=C(C1=C(O)/C(=C/c2ccc(O)cc2)CCC1)C(F)(F)F	none | D3 arrestin ag inactive | D2 ag-3 inactive
NC(=NCc1ccccc1)c1cccc([N+](=O)[O-])c1	none
COC(=O)c1ccc(N/C=C/C(=O)c2ccccc2)cc1	none | D3 arrestin ag inactive | D2 ag-3 inactive
O=C(CSc1nc2ccccc2nc1Cc1ccc(Cl)cc1)N1CCN(c2ccccc2F)CC1	none (no result: D2 antagonist, D2 PAM-1, D2 ag-2)
O=C(NCc1cccnc1)C(=O)NCC(c1ccco1)N1CCN(c2ccccc2F)CC1 (centres undefined)	D2 ag-1 62.6, D2 ag-2 41.4 | D3 arrestin ag inactive | D2 ag-3 inconclusive
CCCCCOC(=O)Cn1c(=O)c2c(nc(N3CCOCC3)n2C)n(C)c1=O	none
COCC(=O)Nc1nnc(-c2ccc(C(C)(C)C)cc2)s1	none | D3 arrestin ag inactive | D2 ag-3 inactive
Cc1ccc(C(=O)NCCc2ccc(S(N)(=O)=O)cc2)cc1[N+](=O)[O-]	none | D3 arrestin ag inactive | D2 ag-3 inactive
COc1ccc(CN2CCN(C(=O)c3ccco3)CC2)cc1OC	D2 antagonist 59.8, D2 ag-1 86.0, D2 PAM-1 inconclusive, D2 ag-2 83.8 | D3 arrestin ag inconclusive | D2 ag-3 15.8µM
CC(C)C(NC(=O)CCN1C(=O)c2ccccc2C1=O)c1ccccc1 (centres undefined)	none | D3 arrestin ag inactive | D2 ag-3 inactive
O=C(CSc1nncs1)NNC(=O)c1ccco1	none | D3 arrestin ag inactive | D2 ag-3 inactive
O=C(CC1NCCc2ccccc21)Nc1ccc(Oc2ccccc2)cc1 (centres undefined)	D2 antagonist 60.3, D2 ag-1 67.9 | D3 arrestin ag inactive | D2 ag-3 inactive
COC(=O)c1cc(NC(=O)Cn2nc(-c3ccc(C)c(C)c3)ccc2=O)cc(C(=O)OC)c1	none (no result: D2 antagonist, D2 PAM-1, D2 ag-2)
CC(COc1ccccc1)N1CCC(CO)(Cc2ccccc2)CC1 (centres undefined)	D2 antagonist 85.2, D2 ag-1 67.9, D2 ag-2 inconclusive | D3 arrestin ag inactive | D2 ag-3 inconclusive
N#Cc1c(C(F)(F)F)cc(-c2cccs2)nc1SCc1ccccc1F	none (no result: D2 antagonist, D2 PAM-1, D2 ag-2)
Cc1ccc(CNC(=O)c2cccc3c2C(=O)c2ccc(N4CCOCC4)cc2S3(=O)=O)cc1	none | D3 arrestin ag inactive | D2 ag-3 inactive
CN(C)c1ccc(CNC(=O)Cn2ccc3cc(S(=O)(=O)N4CCCCCC4)ccc32)cc1	none (no result: D2 antagonist, D2 PAM-1, D2 ag-2)
CC(C)c1ccc(Nc2ncnc3c2c(-c2ccccc2)cn3-c2ccccc2)cc1	none (no result: D2 antagonist, D2 PAM-1, D2 ag-2)
c1ccc(-c2ncc(CSc3nncn3-c3ccccc3)s2)cc1	none (no result: D2 antagonist, D2 ag-1, D2 PAM-2)
N#Cc1ccccc1S(=O)(=O)N1CCN(C(=O)c2cc3c(s2)CCC3)CC1	none
CCOC(=O)c1cccc(NC(=O)c2cnccn2)c1	none (no result: D2 antagonist, D2 ag-1) | D3 arrestin ag inactive | D2 ag-3 inactive
Cc1cccc(NC(=O)C2CCC(CNS(=O)(=O)c3csc(C(N)=O)c3)CC2)c1C (centres undefined)	none (no result: D2 antagonist, D2 ag-1, D2 PAM-1, D2 ag-2)
Cc1ccc2c(c1)N(C(C)C(=O)NCc1ccc3c(c1)OCO3)C(=O)CO2 (centres undefined)	none | D3 arrestin ag inactive | D2 ag-3 inactive
O=C1C=CC2(O[C@H](c3ccccc3)[C@@H](c3ccccc3)O2)[C@H](Sc2ccccc2O)C1	none (no result: D2 antagonist, D2 ag-1, D2 PAM-2)
O=C(NCCCN1CCN(c2cccc(Cl)c2)CC1)c1nc(-c2ccncc2)no1	D2 antagonist 82.5, D2 ag-1 69.1 | D3 arrestin ag inactive | D2 ag-3 inactive
CN1CCC2(CC1)C1CN(C)CC=C1C(C#N)=C(N)C2(C#N)C#N (centres undefined)	D2 ag-1 45.6! | D3 arrestin ag inactive | D2 ag-3 inconclusive
Cc1ccc([C@@H]2CC=C(C(=O)O)[C@H](c3ccc(Cl)cc3)N2S(=O)(=O)c2ccccc2C)cc1	none (no result: D2 antagonist, D2 ag-1, D2 PAM-1, D2 PAM-2)
COc1cc(F)ccc1-c1csc(C(NC(C)=O)c2ccc(F)c(F)c2)n1 (centres undefined)	none (no result: D2 antagonist, D2 ag-1, D2 PAM-2)

Screens deposited in PubChem by National Center for Advancing Translational Sciences (NCATS).
